Assay results taken from PubChem BioAssay AID602229 (The Scripps Research Institute Molecular Screening Center, 2012).
The whole screen tested about 360,000 compounds, of which about 1,300 (0.36%) were called active. The list comes from a sample in which actives are over-represented; it also holds similar structures and randomly drawn compounds. Values without a mark were called inactive.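 The calls were made as follows: active = inhibition above the mean of all tested compounds plus 3 SD (cut at about 70% in these data); inactive = the rest.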

Target: Photoreceptor-specific nuclear receptor (Homo sapiens) (UniProt Q9Y5X4)
Sequence (Q9Y5X4 whole entry, looked up, the tested form may be a part): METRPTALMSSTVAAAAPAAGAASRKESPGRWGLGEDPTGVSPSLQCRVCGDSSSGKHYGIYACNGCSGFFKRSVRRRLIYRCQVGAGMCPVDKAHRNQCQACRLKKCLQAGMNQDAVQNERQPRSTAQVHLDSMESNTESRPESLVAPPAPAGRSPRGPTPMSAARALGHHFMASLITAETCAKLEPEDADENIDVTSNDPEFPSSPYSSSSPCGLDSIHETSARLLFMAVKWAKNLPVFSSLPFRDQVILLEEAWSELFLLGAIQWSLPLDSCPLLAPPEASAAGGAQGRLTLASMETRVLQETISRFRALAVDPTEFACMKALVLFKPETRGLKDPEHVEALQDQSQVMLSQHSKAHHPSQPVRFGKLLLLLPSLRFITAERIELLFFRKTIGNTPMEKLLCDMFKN
Test: NCOR release from NR2E3 in cells – cell-based, luminescence, CHO-S, Gal4-NCOR/VP16-NR2E3, primary screen (AID 602229);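 also: 0% = DMSO with NR2E3 transfected cells and 100% = cells lacking NR2E3 construct; higher means lower luciferase signal from less NR2E3 corepressor binding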
Settings: CHO-S Gal4-NCOR/VP16-NR2E3 two-hybrid, luciferase; at 3.98 µM; stronger effect = higher value

Row | SMILES | inhibition of corepressor binding
1 | NC(=O)C1CCN(CC(O)CSc2ccc(F)cc2)CC1 (stereo not given) | -11.6%
2 | O=C(Nc1ccccc1Cl)/C(Cl)=C(\Cl)S(=O)c1ccccc1 (stereo not given) | 90.4% (active)
3 | O=C(CN1CCN(C(=O)c2ccco2)CC1)Nc1ccc(Cl)c(C(F)(F)F)c1 | -9.37%
4 | CCOC(=O)C1CCCN(C(=O)c2cc(-c3cccs3)oc2C)CC1 (stereo not given) | -1.14%
5 | C[C@H](CO)N1C[C@H](C)[C@H](CN(C)CC2CC2)Oc2ccc(NC(=O)CCN3CCOCC3)cc2C1=O | -4.02%
6 | O=C(C1CCC1)N1CCc2cc(S(=O)(=O)NCc3cccnc3)ccc21 | 10%
7 | C/C(=N\NC(=S)NCc1ccccc1)c1ccc(Cl)cc1 | 73.8% (active)
8 | Cc1ccc(C)c(S(=O)(=O)N2CCN(c3ncnc4sccc34)CC2)c1 | 85.8% (active)
9 | NC(=O)COC(=O)c1ccc2c(c1)C(=O)N(Cc1ccco1)C2=O | -5.79%
10 | CCCN(CC(=O)Nc1ccc(C(N)=O)cc1)CC(=O)Nc1ccccc1C | 12.9%
11 | N#CCCN(C(=O)Nc1ccc(Cl)c(Cl)c1)C1CCCCC1 | -1.19%
12 | COC(=O)c1ccc(C(=O)NC2CC(C)(C)Cc3c2cnn3-c2ccc(F)cc2)nc1 (stereo not given) | -87.5%
13 | O=C(CCc1nnc(CCCCc2ccccc2)o1)NC(c1cccnc1)C(F)(F)F (stereo not given) | -10.3%
14 | CCCN(CC(=O)Nc1ccc(OC)c(OC)c1)CC(=O)Nc1ccc(F)c(F)c1F | -8.16%
15 | C[C@@H]1NC(=O)c2cc([N+](=O)[O-])cc(F)c2NCCC[C@@H](C(N)=O)NC(=O)[C@H](CC(N)=O)NC1=O | -1.65%
16 | Cc1nc2c(OCc3ccc(Cl)cc3)cccn2c1N(C)Cc1cccs1 | -14.4%
17 | Cc1ccc(C)c(NC(=O)COC(=O)c2nn(C)c(=O)c3ccccc23)c1 | 8.19%
18 | COc1ccc2nc(-c3ccccn3)ccc2c1 | -147%
19 | CN(CC(=O)NCCN1CCOCC1)S(=O)(=O)c1ccc(F)cc1 | -42.2%
20 | O=C(C1CCCO1)N(Cc1ccccc1)c1ccccc1 (stereo not given) | -3.43%
21 | COc1ccc(-c2ccc(C(=O)NC(C)C)c3occc23)c(C)c1 | 15.3%
22 | CCCCCCCCn1c2c(c(=N)c3c1CCC3)CCCC2 | 92% (active)
23 | COc1ccc(C(C(=O)NCC2CCCO2)N(C(=O)Cn2nnc3ccccc32)c2ccc(NC(C)=O)cc2)cc1OC (stereo not given) | -35.2%

Row | SMILES | inhibition of corepressor binding
24 | COc1ccccc1Oc1ccc(S(=O)(=O)Nc2cccnc2)cc1 | 96.3% (active)
25 | COc1ccc(S(=O)(=O)NCCCCOc2ccc(Cl)cc2)cc1 | 96.7% (active)
26 | CCCc1cc(=O)[nH]c(SCC(=O)c2c(N)n(CC(C)C)c(=O)n(C)c2=O)n1 | 5.16%
27 | CC(C)c1ccc(S(=O)(=O)N2CCN(C(C)C(=O)NC3CCCC3)CC2)cc1 (stereo not given) | -5.61%
28 | Cc1ccc(CN(N=Nc2nonc2N)c2nonc2N)c(C)c1 | -19.7%
29 | CSCCC(c1nnnn1Cc1ccccc1)N1CCN(C/C=C/c2ccccc2)CC1 (stereo not given) | 4.41%
30 | CCCCC[C@@H]1C=C(C(=O)O)[C@H](c2ccc(C#N)cc2)N1S(=O)(=O)c1ccc(C)cc1 | -8.3%
31 | O=C1CSC(c2cccc(F)c2)N1c1ccccc1F (stereo not given) | -28.1%
32 | CCc1nc2ccc(C(=O)NC3CCN(Cc4ccccc4)CC3)cn2c1N(CC)CCOC | -6.67%
33 | Cc1cc(C)c(S(=O)(=O)c2cc(F)ccc2C)c(=O)[nH]1 | -8.41%
34 | COC(=O)c1cc(S(=O)(=O)NCC2CCN(Cc3ccc(Cl)cc3)CC2)cn1C | 16.9%
35 | Cc1ccc(S(=O)(=O)NC(C)C(=O)NCc2ccc(Cl)cc2)cc1 (stereo not given) | -5.53%
36 | COc1ccc(CC(=O)NC2CCSc3ccccc32)cc1OC (stereo not given) | -3.29%
37 | CCCOC(=O)c1[nH]c2c(c1C)C(=O)CC(c1cccs1)C2 (stereo not given) | 2.46%
38 | COc1cccc(CNS(=O)(=O)c2ccc3c(c2)CC(C)N3C(=O)C2CCC2)c1 (stereo not given) | 87.5% (active)
39 | Cc1c(NC(=S)NCc2ccc(F)cc2)cccc1[N+](=O)[O-] | -17.5%
40 | Cc1csc(OCC(=O)Nc2ccc(C)c(C)c2)n1 | -16.6%
41 | COc1ccc(NS(=O)(=O)c2ccc(N3CCN(CCO)CC3)c([N+](=O)[O-])c2)cc1 | 17.4%
42 | CCN(CC)S(=O)(=O)c1ccc(N(C)CCc2ccc(OC)c(OC)c2)nc1 | 14.8%
43 | Cc1noc(C)c1S(=O)(=O)Nc1cc(C(F)(F)F)ccc1N1CCOCC1 | 4.86%
44 | O=C1C=C(c2ccnc3cc(Cl)ccc23)C[C@@H](c2ccc3c(c2)OCO3)C1 | 85.8% (active)
45 | O=C(COc1ncnc2ccccc12)NC(=O)NCc1ccccc1 | 9.2%
46 | CCc1cccc(NC(=O)COC(=O)C2CCN(c3ccc(C(F)(F)F)cn3)CC2)c1 | -19.1%

Row | SMILES | inhibition of corepressor binding
47 | Fc1cccc(CSc2nnc3ccc(-c4ccncc4)nn23)c1 | 6.42%
48 | CCC(=O)c1ccc(OCC(O)Cn2nc(C)c(C(C)=O)c2C)cc1 (stereo not given) | -7.85%
49 | COc1ccc(N(C)S(=O)(=O)c2ccc3c(c2)CC(C)N3C(=O)C2CC2)c(OC)c1 (stereo not given) | -11.9%
50 | CCOCc1c(C(=O)N2CCN(Cc3ccc(Br)s3)CC2)oc2ccccc12 | -14.4%
51 | CC1=C(C(=O)NC2CC(C)(C)Cc3c2cnn3-c2ccc(C)cc2)OCCO1 (stereo not given) | -12.3%
52 | Cc1ccc(-c2cnc(C(O)c3cc(Cl)cc(Cl)c3)[nH]2)cc1 (stereo not given) | -10.6%
53 | CC[C@H]1CN2CCc3cc(OC)c(OC)cc3[C@@H]2C[C@@H]1C[C@H]1NCCc2cc(OC)c(OC)cc21 | 104% (active)
54 | COc1ccc(OCCNS(=O)(=O)Cc2ccccc2)cc1 | -15.6%
55 | CCCOc1ccc(Cc2c(O)nc(SC)[nH]c2=O)cc1C | -21.5%
56 | CCc1ccc(CNC(=O)CCc2nc(-c3cccs3)no2)cc1 | -4.34%
57 | Cc1ccsc1CNn1cnnc1SCc1ccccc1F | 1.17%
58 | CCc1nnc(NC(=O)CSc2nc3c(c(=O)n2-c2ccccc2OC)SCC3)s1 | -5.3%
59 | COc1ccccc1OCCNC(=O)CCNC(=O)c1ccccc1Cl | -15.5%
60 | COCCCn1cc(CN2CC(N(C)C)CS2(=O)=O)nn1 (stereo not given) | 20.1%
61 | O=C(c1cc(COc2c(F)cccc2F)on1)N1CCSCC1 | -9.64%
62 | C=CCn1c(SCC(=O)c2ccc(Br)cc2)nnc1C(C)NC(=O)Cc1ccc(OC)cc1 (stereo not given) | 22.7%
63 | CCCCn1nnnc1C(c1ccccc1)N1CCN(c2ccccc2OC)CC1 (stereo not given) | -15.1%
64 | O=C(NC(Nc1nc2ccc([N+](=O)[O-])cc2s1)(C(F)(F)F)C(F)(F)F)c1ccccc1 | 102% (active)
65 | O=C(Nc1ccccn1)C1CCN(S(=O)(=O)c2ccc3c(c2)OCCO3)CC1 | -51.8%
66 | CCCc1cc(=O)[nH]c(SCc2ccc(C#N)cc2)n1 | -25.9%
67 | Cc1ccc(S(=O)(=O)N2CCN(c3ncnc4ccccc34)CC2)cc1 | 89.9% (active)
68 | COc1cccc(NS(=O)(=O)c2ccc(-c3coc(C)n3)cc2)c1 | 50.6%
69 | CCN(CC)C(=O)CSc1nnc(CNc2ccc(F)cc2)n1Cc1ccco1 | -4.24%

Row | SMILES | inhibition of corepressor binding
70 | COC(=O)C1C(=O)c2c([nH]c(C(=O)OCCSC)c2C)CC1C (stereo not given) | -86.8%
71 | COCCNc1nc(-n2nc(C)cc2C)nc2sc3c(c12)CCCC3 | 91.3% (active)
72 | COc1cccc(CNc2nc(NCc3cccs3)nc3ccsc23)c1 | 88.5% (active)
73 | CCOC(=O)N1CCN(C(=O)C2CCN(c3ncnc4c3sc3cccc(F)c34)CC2)CC1 | 78.5% (active)
74 | Cc1ccc(S(=O)(=O)N2[C@@H](c3ccc(Br)cc3)C(C(=O)O)=C[C@H]2CC2CCCC2)cc1 | 77.4% (active)
75 | O=C(CSc1ccccn1)N1CCN(S(=O)(=O)c2ccc(Cl)cc2)CC1 | -21.8%
76 | CN(CC(=O)Nc1cccc(F)c1)C(=O)C1=COCCO1 | -5.12%
77 | COC(=O)c1sccc1NC(=O)CSc1ccccc1NS(=O)(=O)c1cc(Cl)ccc1Cl | 89.8% (active)
78 | CC(C)n1c(-c2ccncc2)n[nH]c1=S | -6.98%
79 | C=CCn1c(C23CC4CC(CC(C4)C2)C3)n[nH]c1=S | -1.8%
80 | CCCn1nnnc1NCc1ccc(CC)cc1 | 8.66%
81 | Cc1ccc(N(CCC(=O)O)S(=O)(=O)c2cccc(C(F)(F)F)c2)cc1 | 4.8%
82 | COCC(=O)N1CCc2ccc(NC(=O)c3ccccc3Cl)cc2C1 | -6.67%
83 | O=C(CCc1ccc(S(=O)(=O)NC2CCCCC2)cc1)NCc1ccccc1 | 9.81%
84 | Cc1cc(C)c(S(=O)(=O)NCC2CCC(C(=O)NCc3ccc4c(c3)OCO4)CC2)c(C)c1 (stereo not given) | -8.75%
85 | C/C(=N\NC(=S)NCc1ccccc1)C1CCCCC1 | 14.7%
86 | Cc1ccc(NC(=O)CN(C)CC(=O)Nc2cccc(F)c2)cc1[N+](=O)[O-] | 84.2% (active)
87 | CCN(Cc1ccccc1)S(=O)(=O)c1cc2c3c(c1)CCN3C(=O)CC2 | 13.4%
88 | C=CCNC(=O)c1ccccc1SCc1c(C)noc1C | -20.3%
89 | COc1ccccc1-c1nn(Cc2ccccc2)cc1C(=O)N1CCN(c2ncccn2)CC1 | -28.8%
90 | Cc1ccc(O/C=C2\OC(=O)c3ccccc32)cc1 | -37.1%
